Test results from ChEMBL document CHEMBL1961873, “Compounds: GSK PKIS; Assays: Nanosyn kinase panel” (2012).

Legend:
[1] = biological target: T1, Serine/threonine-protein kinase Nek1 (Homo sapiens) (UniProt Q96PY6); details: at 0.1 µM
T1 sequence (whole entry): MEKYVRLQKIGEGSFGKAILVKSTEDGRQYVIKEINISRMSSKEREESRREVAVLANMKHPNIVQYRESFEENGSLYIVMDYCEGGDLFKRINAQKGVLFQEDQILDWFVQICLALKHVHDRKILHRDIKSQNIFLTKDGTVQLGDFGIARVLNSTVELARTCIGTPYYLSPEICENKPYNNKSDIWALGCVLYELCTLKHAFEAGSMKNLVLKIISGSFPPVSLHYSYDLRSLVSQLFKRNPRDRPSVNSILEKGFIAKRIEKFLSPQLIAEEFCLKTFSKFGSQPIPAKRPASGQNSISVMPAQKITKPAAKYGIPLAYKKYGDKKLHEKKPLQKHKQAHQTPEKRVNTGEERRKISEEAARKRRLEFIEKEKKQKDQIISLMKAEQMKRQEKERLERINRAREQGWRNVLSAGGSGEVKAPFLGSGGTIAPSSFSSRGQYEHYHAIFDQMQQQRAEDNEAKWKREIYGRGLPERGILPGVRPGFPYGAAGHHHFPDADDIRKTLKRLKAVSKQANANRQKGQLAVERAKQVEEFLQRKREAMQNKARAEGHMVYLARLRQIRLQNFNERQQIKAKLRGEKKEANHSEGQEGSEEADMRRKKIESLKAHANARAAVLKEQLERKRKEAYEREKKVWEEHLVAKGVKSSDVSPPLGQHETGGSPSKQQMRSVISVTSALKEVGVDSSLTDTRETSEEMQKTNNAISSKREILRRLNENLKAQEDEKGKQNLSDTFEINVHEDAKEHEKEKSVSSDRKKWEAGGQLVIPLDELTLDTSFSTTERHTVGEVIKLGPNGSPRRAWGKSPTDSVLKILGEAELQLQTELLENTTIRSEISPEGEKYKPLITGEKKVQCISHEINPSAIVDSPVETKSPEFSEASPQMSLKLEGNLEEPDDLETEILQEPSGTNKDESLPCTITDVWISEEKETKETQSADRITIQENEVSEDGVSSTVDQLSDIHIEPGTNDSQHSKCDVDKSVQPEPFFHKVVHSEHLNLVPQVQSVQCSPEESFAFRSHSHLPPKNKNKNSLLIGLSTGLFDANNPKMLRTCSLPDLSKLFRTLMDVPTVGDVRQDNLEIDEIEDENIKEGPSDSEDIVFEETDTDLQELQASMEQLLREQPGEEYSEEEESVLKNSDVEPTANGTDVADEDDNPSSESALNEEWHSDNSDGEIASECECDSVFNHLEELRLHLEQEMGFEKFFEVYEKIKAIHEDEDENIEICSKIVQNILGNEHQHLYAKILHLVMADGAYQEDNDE

[2] = biological target: T1, Serine/threonine-protein kinase Nek1 (Homo sapiens); details: at 1 µM
[3] = biological target: T2, Serine/threonine-protein kinase Nek2 (Homo sapiens) (UniProt P51955); details: at 0.1 µM
T2 sequence (whole entry): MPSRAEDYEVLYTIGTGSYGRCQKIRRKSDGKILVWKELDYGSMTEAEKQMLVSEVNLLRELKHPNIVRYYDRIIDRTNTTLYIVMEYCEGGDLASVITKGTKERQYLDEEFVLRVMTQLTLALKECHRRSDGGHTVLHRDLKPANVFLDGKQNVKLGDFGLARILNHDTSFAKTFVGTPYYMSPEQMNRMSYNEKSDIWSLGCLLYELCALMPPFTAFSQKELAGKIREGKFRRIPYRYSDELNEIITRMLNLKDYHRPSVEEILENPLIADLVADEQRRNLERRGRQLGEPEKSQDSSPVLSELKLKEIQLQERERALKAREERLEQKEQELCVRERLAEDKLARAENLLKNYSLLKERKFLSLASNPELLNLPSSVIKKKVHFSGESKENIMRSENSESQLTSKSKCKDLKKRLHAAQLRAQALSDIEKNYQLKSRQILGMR

[4] = biological target: T2, Serine/threonine-protein kinase Nek2 (Homo sapiens); details: at 1 µM
[5] = biological target: Serine/threonine-protein kinase Nek6 (Homo sapiens) (UniProt Q9HC98); details: at 0.1 µM
Sequence of Serine/threonine-protein kinase Nek6 (Homo sapiens) (Q9HC98 whole entry): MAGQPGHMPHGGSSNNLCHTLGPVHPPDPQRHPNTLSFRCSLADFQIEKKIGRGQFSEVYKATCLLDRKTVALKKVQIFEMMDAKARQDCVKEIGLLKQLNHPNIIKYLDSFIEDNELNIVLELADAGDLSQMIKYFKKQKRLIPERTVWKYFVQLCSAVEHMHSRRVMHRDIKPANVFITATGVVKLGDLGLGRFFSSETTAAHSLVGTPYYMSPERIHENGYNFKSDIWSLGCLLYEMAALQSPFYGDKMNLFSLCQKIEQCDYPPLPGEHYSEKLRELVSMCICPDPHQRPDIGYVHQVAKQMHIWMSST

[6] = biological target: Serine/threonine-protein kinase Nek6 (Homo sapiens) (UniProt Q9HC98); details: at 1 µM
[7] = biological target: Serine/threonine-protein kinase Nek7 (Homo sapiens) (UniProt Q8TDX7); details: at 0.1 µM
Sequence of Serine/threonine-protein kinase Nek7 (Homo sapiens) (Q8TDX7 whole entry, looked up): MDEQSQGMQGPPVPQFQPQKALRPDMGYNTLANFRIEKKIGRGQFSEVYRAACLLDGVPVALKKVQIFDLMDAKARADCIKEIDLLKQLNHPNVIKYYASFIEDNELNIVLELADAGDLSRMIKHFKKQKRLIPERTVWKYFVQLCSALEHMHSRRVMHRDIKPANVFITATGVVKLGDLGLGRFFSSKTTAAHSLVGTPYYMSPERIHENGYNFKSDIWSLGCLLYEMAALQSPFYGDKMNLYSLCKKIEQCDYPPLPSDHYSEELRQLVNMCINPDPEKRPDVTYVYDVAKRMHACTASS

[8] = biological target: Serine/threonine-protein kinase Nek7 (Homo sapiens) (UniProt Q8TDX7); details: at 1 µM
[9] = biological target: T3, Serine/threonine-protein kinase Nek9 (Homo sapiens) (UniProt Q8TD19); details: at 0.1 µM;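 note: reported value is the mean percent inhibition of NEK9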
T3 sequence (whole entry): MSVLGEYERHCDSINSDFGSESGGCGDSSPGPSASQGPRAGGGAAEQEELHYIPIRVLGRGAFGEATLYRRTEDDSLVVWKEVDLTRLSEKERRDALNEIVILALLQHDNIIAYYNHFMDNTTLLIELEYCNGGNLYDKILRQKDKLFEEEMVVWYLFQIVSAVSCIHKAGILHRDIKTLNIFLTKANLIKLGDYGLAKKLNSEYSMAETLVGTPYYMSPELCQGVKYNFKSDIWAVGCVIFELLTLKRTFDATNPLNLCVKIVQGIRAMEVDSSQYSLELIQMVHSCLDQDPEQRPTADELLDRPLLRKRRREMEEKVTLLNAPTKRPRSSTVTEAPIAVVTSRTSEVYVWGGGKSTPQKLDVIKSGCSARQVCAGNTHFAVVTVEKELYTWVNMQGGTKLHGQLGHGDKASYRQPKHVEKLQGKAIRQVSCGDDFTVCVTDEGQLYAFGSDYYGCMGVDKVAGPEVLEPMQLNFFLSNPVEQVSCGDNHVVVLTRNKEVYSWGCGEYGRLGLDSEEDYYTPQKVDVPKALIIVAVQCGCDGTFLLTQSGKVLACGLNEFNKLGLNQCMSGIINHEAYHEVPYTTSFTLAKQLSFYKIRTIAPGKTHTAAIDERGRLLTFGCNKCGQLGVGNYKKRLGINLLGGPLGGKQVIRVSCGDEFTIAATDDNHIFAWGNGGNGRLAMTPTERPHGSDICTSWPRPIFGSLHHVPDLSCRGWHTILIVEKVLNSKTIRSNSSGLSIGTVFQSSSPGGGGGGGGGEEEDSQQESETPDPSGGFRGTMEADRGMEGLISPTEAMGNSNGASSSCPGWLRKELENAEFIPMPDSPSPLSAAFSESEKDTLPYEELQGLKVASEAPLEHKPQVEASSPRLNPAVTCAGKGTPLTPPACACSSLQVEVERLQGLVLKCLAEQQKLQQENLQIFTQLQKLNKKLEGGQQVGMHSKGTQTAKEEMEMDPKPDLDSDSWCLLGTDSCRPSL

[10] = biological target: T4, Inhibitor of nuclear factor kappa-B kinase subunit epsilon (Homo sapiens) (UniProt Q14164); details: at 1 µM;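 note: reported values are averaged percent inhibition figures against human IKKε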
T4 sequence (whole entry): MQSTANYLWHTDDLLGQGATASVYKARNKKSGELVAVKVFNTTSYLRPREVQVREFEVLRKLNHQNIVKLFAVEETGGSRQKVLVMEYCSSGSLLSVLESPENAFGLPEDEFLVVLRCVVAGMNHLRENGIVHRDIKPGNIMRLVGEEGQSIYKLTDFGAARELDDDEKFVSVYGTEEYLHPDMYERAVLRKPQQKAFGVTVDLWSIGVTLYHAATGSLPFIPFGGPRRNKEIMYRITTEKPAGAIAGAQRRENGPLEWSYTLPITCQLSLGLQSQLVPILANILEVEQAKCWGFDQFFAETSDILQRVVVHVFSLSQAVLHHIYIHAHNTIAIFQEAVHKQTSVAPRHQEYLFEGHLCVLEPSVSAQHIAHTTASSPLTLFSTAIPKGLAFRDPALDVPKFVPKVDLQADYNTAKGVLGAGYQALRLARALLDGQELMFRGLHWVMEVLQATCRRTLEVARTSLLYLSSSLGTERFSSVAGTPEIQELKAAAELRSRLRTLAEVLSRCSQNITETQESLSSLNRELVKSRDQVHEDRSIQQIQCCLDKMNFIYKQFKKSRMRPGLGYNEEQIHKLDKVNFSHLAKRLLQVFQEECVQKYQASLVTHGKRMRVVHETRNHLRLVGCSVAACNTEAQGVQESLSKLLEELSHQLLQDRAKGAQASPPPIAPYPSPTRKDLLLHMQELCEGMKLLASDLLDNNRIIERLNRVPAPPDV

Row | Compound | inhibition [1] [%] | inhibition [2] [%] | inhibition [3] [%] | inhibition [4] [%] | inhibition [5] [%] | inhibition [6] [%] | inhibition [7] [%] | inhibition [8] [%] | inhibition [9] [%] | inhibition [10] [%]
1 | O=C(NCC1CC1)c1ccc(-c2cccc(C(=O)NC3CC3)c2)cc1 | 1.66 | 2.92 | 1.96 | 1.96 | 1.75 | 1.92 | 3.35 | 3.21 | 9.43 | –
2 | CN(c1ccc(NC(=O)Nc2c(Cl)cccc2Cl)cc1)c1ccnc(Nc2cccc(CS(C)(=O)=O)c2)n1 | 1.38 | 1.93 | 0.12 | 1.07 | 0.64 | 1.86 | 1.01 | 1.59 | -4.22 | 8.6
3 | CS(=O)(=O)CCNCc1cc(-c2cc3c(Nc4ccc(OCc5cccc(F)c5)c(Cl)c4)ncnc3s2)cs1 | 3.08 | 5.81 | 6.26 | 6.31 | 1.2 | 3.03 | 4.02 | 8.5 | 9.93 | 4.64
4 | COc1cc(Nc2ncc3c(C)nc(-c4cccc(C(F)(F)F)c4)n3n2)cc(OC)c1OC | 4.76 | 21.8 | 7.77 | 37.5 | 4.4 | 9.1 | 5.91 | 10.5 | 54.9 | 18.9
5 | O=C(Nc1n[nH]c2cc(-c3ccccc3)ccc12)C1CC1 | 1.53 | 3.2 | 5.82 | 6.37 | 0.8 | -0.52 | 5.67 | 3.1 | 4.27 | 4.27
6 | CNC(=O)c1cncc(/C=C/c2c(C)cccc2C)c1 | -0.56 | 2.88 | 0.66 | -0.77 | 1.65 | 0.01 | -1.37 | 0.6 | -0.53 | 0.54
7 | COc1cccc(-n2cnc3c(N/N=C/c4ccncc4)ncnc32)c1 | 0 | 9.07 | -1.74 | -1.3 | 2.37 | 2.69 | -0.81 | -2.76 | 0.98 | 4.51
8 | CCc1nccc2c1nc(-c1nonc1N)n2CC | 0.36 | 1.55 | 0.45 | 0.31 | 0.37 | 0.82 | 2.57 | 1.72 | 0.19 | –
9 | O=C(Nc1n[nH]c2nc(-c3ccco3)ccc12)C1CC1 | 1.33 | 1.36 | -0.12 | 1.78 | 1.86 | -0.99 | 2.23 | 2.61 | 6.28 | -0.75
10 | CCS(=O)(=O)c1ccc(OC)c(Nc2ncc(-c3ccccc3Cl)o2)c1 | 0.72 | 4.41 | 0.42 | 0.79 | 1.4 | -2.46 | -0.08 | 2.67 | 4.12 | 2.16
11 | CCS(=O)(=O)c1ccc(OC)c(Nc2ncc(-c3cccc(-c4ccccc4F)c3)o2)c1 | 1.03 | 1.67 | 0.99 | -0.68 | 1.36 | -2.09 | 1.63 | -0.61 | -0.87 | 0.08
12 | COc1ccc(-c2ccc3c(NC(=O)C4CC4)n[nH]c3n2)cc1 | 0.44 | 2.1 | 1.84 | 1.4 | 2.4 | 3.26 | 2.52 | 1.09 | 4 | -8.46
13 | NC(=O)c1cc(-c2ccc(F)cc2)cc(-c2ccncc2)c1N | 1.62 | 1.03 | 4.7 | 3.75 | 4.68 | 6.66 | 6.78 | 4.73 | 7.94 | 3.16
14 | CN(C)CCOc1ccc(-c2cc(-c3ccc4c(c3)CCC4=NO)c(-c3ccncc3)o2)cc1 | 0.25 | 0.32 | -0.54 | 0.32 | -0.38 | -0.66 | -2.05 | 0.51 | -0.48 | 0
15 | COc1cc2ncn(-c3cc(OCc4ccccc4C(F)(F)F)c(C(C)=O)s3)c2cc1OC | 2.21 | 1.9 | 3.91 | 4.69 | 1.95 | 3.34 | 1.7 | – | 8.54 | 4.7
16 | Cc1nnc(-c2ccc(C)c(-c3ccc(C(=O)NCc4ccc(Cl)cc4)cc3)c2)o1 | 2.48 | 4.54 | 4.28 | 3.25 | 3.46 | 5.29 | 5.57 | 3.78 | 6.68 | 5.13
17 | NS(=O)(=O)c1ccc(N/N=C2\C(=O)Nc3ccc(C(=O)NCCCn4ccnc4)cc32)cc1 | 2.1 | 4.83 | 4.5 | 5.08 | 2.7 | 3.62 | 6.31 | 5.01 | 9.43 | 26.6
